{
  "source": "the supplement of paper PMC5641865",
  "about": "“A screen for kinase inhibitors identifies antimicrobial imidazopyridine aminofurazans as specific inhibitors of the Listeria monocytogenes PASTA kinase PrkA” (The Journal of Biological Chemistry, 2017)",
  "note": "± gives the standard deviation of the averaged measurements.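 Note: End-point A600 read in BHI broth at 37 °C with 2% DMSO, inhibition computed as (1 − OD with compound plus ceftriaxone ÷ OD with ceftriaxone only) × 100.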",
  "data": [
    {"tested_on": "Listeria monocytogenes 10403S", "assay": "growth inhibition relative to ceftriaxone-alone control; higher = stronger potentiation of ceftriaxone growth inhibition", "settings": "10 µM; ceftriaxone 1 ug/ml; 12 h", "units": {"growth inhibition": "%"}, "values": [
      {"smiles": "CCN1CCN(c2ccc(Nc3cc(N(C)C(=O)Nc4c(Cl)c(OC)cc(OC)c4Cl)ncn3)cc2)CC1", "growth inhibition": "12.2 ± 5.4"},
      {"smiles": "CCN1CCC(CC(=O)Nc2n[nH]c3nc(-c4cccs4)c(Br)cc23)CC1", "growth inhibition": "7.98 ± 1.7"},
      {"smiles": "CNC(=O)c1cc(Oc2ccc(NC(=O)Nc3ccc(Cl)c(C(F)(F)F)c3)cc2)ccn1", "note": "[Sorafenib (Nexavar)]", "growth inhibition": "98.7 ± 1.8"},
      {"smiles": "CN(C)C(=O)O[C@@H]1CN[C@@H](C#Cc2cc3ncnc(Nc4ccc(OCc5cccc(F)c5)c(Cl)c4)c3s2)C1", "growth inhibition": "-5.56 ± 8.1"},
      {"smiles": "Nc1ncnc2occ(-c3ccc(NC(=O)Nc4cccc(C(F)(F)F)c4)cc3)c12", "growth inhibition": "-12.9 ± 3.5"},
      {"smiles": "COc1cc2nccc(Oc3ccc(NC(=O)C4(C(=O)Nc5ccc(F)cc5)CC4)cc3)c2cc1OC", "note": "[XL-184 (Cabozantinib)]", "growth inhibition": "30.5 ± 5.4"},
      {"smiles": "Cc1[nH]c(/C=C2\\C(=O)Nc3ccc(S(=O)(=O)Cc4c(Cl)cccc4Cl)cc32)c(C)c1C(=O)N1CCC[C@@H]1CN1CCCC1", "growth inhibition": "78 ± 5.2"},
      {"smiles": "CN(C)Cc1cccc(N/C(=C2\\C(=O)Nc3cc(C(N)=O)ccc32)c2ccccc2)c1", "growth inhibition": "8.63 ± 3.3"},
      {"smiles": "O=C(O)c1ccc(Nc2ncc3c(n2)-c2ccc(Cl)cc2C(c2c(F)cccc2F)=NC3)cc1", "growth inhibition": "91.3 ± 3.5"},
      {"smiles": "Cn1cc(-c2ccc3nnc(Sc4ccc5ncccc5c4)n3n2)cn1", "growth inhibition": "18 ± 20"},
      {"smiles": "N#Cc1ccc2c(-c3ccnc(NC4CC4)n3)c(-c3ccc(F)cc3)nn2c1", "growth inhibition": "7 ± 2.3"},
      {"smiles": "Cc1c(NC(=O)OC[C@@H]2COCCN2)cn2ncnc(Nc3ccc4c(cnn4Cc4cccc(F)c4)c3)c12", "growth inhibition": "44.1 ± 20"},
      {"smiles": "COC(=O)Nc1nc2cc(Oc3ccc(NC(=O)Nc4cccc(C(=O)O)c4)cc3)ccc2[nH]1", "growth inhibition": "7.27 ± 7.2"},
      {"smiles": "CN1CCN(CCOc2cc(OC3CCOCC3)c3c(Nc4c(Cl)ccc5c4OCO5)ncnc3c2)CC1", "note": "[Saracatinib (AZD0530)]", "growth inhibition": "-2.45 ± 20"},
      {"smiles": "Fc1ccc(-c2ncn(C3CCNCC3)c2-c2ccnc(Oc3ccc4c(c3)OCO4)n2)cc1", "growth inhibition": "-3.86 ± 1.5"},
      {"smiles": "CCS(=O)(=O)c1ccc(OC)c(Nc2ncc(-c3cccc(F)c3)o2)c1", "growth inhibition": "2.54 ± 2.8"},
      {"smiles": "CCn1c(-c2nonc2N)nc2cncc(C(=O)N3CC[C@H](N)C3)c21", "growth inhibition": "7.57 ± 2.1"},
      {"smiles": "O=C1Nc2ccccc2/C1=C1/Nc2ccccc2C1=O", "note": "[Indirubin]", "growth inhibition": "-11.4 ± 11"},
      {"smiles": "C[C@@H](Oc1cc(-n2cnc3ccc(OC4CCN(C)CC4)cc32)sc1C(N)=O)c1ccccc1Cl", "growth inhibition": "0.604 ± 2.5"},
      {"smiles": "COc1cc2ncn(-c3cc(O[C@H](C)c4ccccc4Cl)c(C(N)=O)s3)c2cc1OC", "growth inhibition": "-3.78 ± 5.6"},
      {"smiles": "COC(=O)c1cncc(/C=C/c2c(C)cc(O)cc2C)c1", "growth inhibition": "-6.45 ± 1.7"},
      {"smiles": "CCN1CCC(C(=O)Nc2n[nH]c3nnc(-c4cccc(F)c4F)cc23)CC1", "growth inhibition": "0.339 ± 3.9"},
      {"smiles": "COc1cc(N2CCN(C(C)C)CC2)ccc1Nc1nc(Nc2ccc(F)cc2C(=O)NC[C@@H](O)CO)c2cc[nH]c2n1", "growth inhibition": "5.09 ± 0.17"},
      {"smiles": "CNC(=O)c1cncc(/C=C/c2ccccc2Cl)c1", "growth inhibition": "-3.04 ± 0.74"},
      {"smiles": "CCCN1CCC(Oc2cc(Nc3nc(Nc4cccc(F)c4C(N)=O)c4cc[nH]c4n3)c(OC)cc2Cl)CC1", "growth inhibition": "-13.1 ± 20"}
    ]}
  ]
}
